From ChEMBL document CHEMBL4303097 (2020) come the findings set out here.

The structures appear in SMILES notation. The full ranking holds about 1,500 compounds; the median of “Inhibition index” is about 0.17, and the highest 2% start at about 1.3. The entries come from a sample that favours the highest values as a whole.

The experiment relates to SARS-CoV-2. The experiment is described as follows: Inhibition of cell viability relative to arbidol control (inhibition index > 1 indicates higher activity) measured by fluorescence (OD590nm) in Vero E6 cells infected with SARS-CoV-2 (strain BavPat1) at MOI 0.002 after 72hrs. It is filed as functional, Chlorocebus sabaeus, Vero C1008.
For the compound `CN[C@@H]1[C@@H](O)[C@@H](O[C@@H]2[C@@H](O)[C@H](O[C@H]3O[C@H](CN)CC[C@H]3N)[C@@H](N)C[C@H]2N)OC[C@]1(C)O.CN[C@@H]1[C@@H](O)[C@@H](O[C@@H]2[C@@H](O)[C@H](O[C@H]3O[C@H]([C@@H](C)N)CC[C@H]3N)[C@@H](N)C[C@H]2N)OC[C@]1(C)O.CN[C@@H]1[C@@H](O)[C@@H](O[C@@H]2[C@@H](O)[C@H](O[C@H]3O[C@H]([C@@H](C)NC)CC[C@H]3N)[C@@H](N)C[C@H]2N)OC[C@]1(C)O.O=S(=O)(O)O`, the Inhibition index is listed as 0.01806.
As for `Cl.Oc1ccc2c3c1O[C@H]1[C@@H](O)CC[C@@]4(O)[C@@H](C2)N(CC2CCC2)CC[C@]314` [NALBUPHINE HYDROCHLORIDE], the figure is 0.2089.
In the case of `C=C[C@H]1CN2CC[C@H]1C[C@H]2[C@H](OC(=O)OCC)c1ccnc2ccc(OC)cc12` [QUININE ETHYLCARBONATE] it was 0.6435; in that of `CC1=C(C(=O)O)N2C(=O)[C@@H](NC(=O)[C@H](N)c3ccc(O)cc3)[C@H]2SC1` [CEFADROXIL], 0.02715.
In the case of `Cc1ccc(/C(=C\CN2CCCC2)c2ccccn2)cc1.Cl` it was 0.8569; in that of `CC[N+](C)(C)Cc1ccccc1Br.Cc1ccc(S(=O)(=O)[O-])cc1` [BRETYLIUM TOSYLATE], 0.2627.
With `CN(C)CCCSC(=N)N.Cl.Cl`, the Inhibition index is given as 1.382.
In turn, `CN(C)[C@@H]1C(O)=C(C(N)=O)C(=O)[C@@]2(O)C(O)=C3C(=O)c4c(O)ccc(Cl)c4[C@@](C)(O)[C@H]3C[C@@H]12.Cl` [CHLORTETRACYCLINE HYDROCHLORIDE] gave an Inhibition index of 0.03495.
`CC(=O)OCC(=O)[C@@]12OC3(CCCC3)O[C@@H]1C[C@H]1[C@@H]3CCC4=CC(=O)C=C[C@]4(C)[C@@]3(F)[C@@H](O)C[C@@]12C` [AMCINONIDE] returned an Inhibition index of 0.9715.
With `Cl.N[C@@H]1CCCCN(c2c(F)cc3c(=O)c(C(=O)O)cn(C4CC4)c3c2Cl)C1` [BESIFLOXACIN HYDROCHLORIDE], the Inhibition index was 0.08463.
As for `NC(=O)c1cc[n+](CC2=C(C(=O)O)N3C(=O)[C@@H](NC(=O)[C@@H](c4ccccc4)S(=O)(=O)O)[C@H]3SC2)cc1.O.[Na+]`, the figure is 0.1703.
The compound `CCN(CC)CCNC(=O)c1ccc(N)cc1.Cl` [PROCAINAMIDE HYDROCHLORIDE] came in with an Inhibition index of 0.2557.
In the case of `CCc1c(C)[nH]c2c1C(=O)C(CN1CCOCC1)CC2.Cl` (stereo not given) [MOLINDONE HYDROCHLORIDE] it was 0.4807; in that of `CNCC(O)c1ccc(O)c(O)c1.Cl` (stereo not given) [RACEPINEPHRINE HYDROCHLORIDE], 0.3358; in that of `CC(=O)[C@H]1CC[C@H]2[C@@H]3C=CC4=CC(=O)CC[C@@]4(C)[C@@H]3CC[C@]12C` [DYDROGESTERONE], 0.5447.
In turn, `CC[C@]12CCCN3CCc4c(n(c5ccccc45)[C@@](O)(C(=O)OC)C1)[C@@H]32` [VINCAMINE] displayed an Inhibition index of 0.1041.
In the case of `CC(COc1ccccc1)NC(C)C(O)c1ccc(O)cc1.Cl` (stereo not given) [ISOXSUPRINE HYDROCHLORIDE] it was -0.02068; in that of `CCOCCn1c(N2CCCN(C)CC2)nc2ccccc21.O=C(O)/C=C/C(=O)O.O=C(O)/C=C/C(=O)O` [EMEDASTINE DIFUMARATE], 0.1648.
In the case of `CC[C@H](C)C(=O)O[C@H]1C[C@H](O)C=C2C=C[C@H](C)[C@H](CC[C@@H](O)C[C@@H](O)CC(=O)O)[C@H]21` [PRAVASTATIN] it was 0.3233; in that of `CCOC(=O)c1c(N)sc2c1CCN(Cc1ccccc1)C2.Cl`, 0.8505; in that of `CN(C)CCCN1c2ccccc2Sc2ccccc21.Cl` [PROMAZINE HYDROCHLORIDE], 1.161.
In the case of `N=C(N)NCCN1CCCCCCC1.N=C(N)NCCN1CCCCCCC1.O=S(=O)(O)O` [GUANETHIDINE SULFATE] it was 0.04902; in that of `CC(=O)OCC1=C(C(=O)[O-])N2C(=O)[C@@H](NC(=O)Cc3cccs3)[C@H]2SC1.[Na+]` [CEPHALOTHIN SODIUM], 0.1149.
For the compound `CC(=O)OCC(=O)[C@@]12N=C(C)O[C@@H]1C[C@H]1[C@@H]3CCC4=CC(=O)C=C[C@]4(C)[C@H]3[C@@H](O)C[C@@]12C` [DEFLAZACORT], the Inhibition index was found to be 0.4333.
Consider `CC12CC3CC(C)(C1)CC(N)(C3)C2.Cl` [MEMANTINE HYDROCHLORIDE], for which the Inhibition index turned out to be 0.5095.
As for `O.O=P(O)(O)C(O)(Cc1cccnc1)P(=O)(O)O`, the figure is 0.3004.
For `COc1cccc2c1C(=O)c1c(O)c3c(c(O)c1C2=O)C[C@@](O)(C(=O)CO)C[C@@H]3O[C@H]1C[C@H](N)[C@H](O)[C@H](C)O1.Cl` [DOXORUBICIN HYDROCHLORIDE], the Inhibition index is -0.06911.
As for `C[C@H](CCc1ccccc1)NC[C@H](O)c1ccc(O)c(C(N)=O)c1` [DILEVALOL], the figure is 1.277; as for `O=C([O-])C[C@H](O)C[C@H](O)/C=C/c1c(C2CC2)nc2ccccc2c1-c1ccc(F)cc1.O=C([O-])C[C@H](O)C[C@H](O)/C=C/c1c(C2CC2)nc2ccccc2c1-c1ccc(F)cc1.[Ca+2]` [PITAVASTATIN CALCIUM], -0.03681.
As for `Cl.N/C(=N\C(=O)c1nc(Cl)c(N)nc1N)NCc1ccccc1` [BENZAMIL HYDROCHLORIDE], the figure is -0.07365.
Regarding `CO/N=C(\C(=O)N[C@@H]1C(=O)N2C(C(=O)OC(C)OC(C)=O)=C(COC(N)=O)CS[C@H]12)c1ccco1` (stereo not given in full) [CEFUROXIME AXETIL], the Inhibition index is 0.1456.
In the case of `CC1=C(/C=C/C(C)=C/C=C/C(C)=C/C(=O)O)C(C)(C)CCC1` [TRETINOIN] it was 0.999; in that of `CC(=O)O[C@]1(C(C)=O)CC[C@H]2[C@@H]3C=C(Cl)C4=CC(=O)C5CC5[C@]4(C)[C@H]3CC[C@@]21C` (stereo not given in full), 0.4824; in that of `CC(Cc1ccccc1)NCCC(c1ccccc1)c1ccccc1.CC(O)C(=O)O` (stereo not given), -0.1094.
As to `CC(=O)OCC(=O)[C@@]1(O)CC[C@H]2[C@@H]3CCC4=CC(=O)CC[C@]4(C)[C@H]3[C@@H](O)C[C@@]21C` [HYDROCORTISONE ACETATE], the Inhibition index turned out to be 0.145.
Compound `CN[C@H](CC(C)C)C(=O)N[C@H]1C(=O)N[C@@H](CC(N)=O)C(=O)N[C@H]2C(=O)N[C@H]3C(=O)N[C@H](C(=O)N[C@H](C(=O)O)c4cc(O)cc(O)c4-c4cc3ccc4O)[C@H](O)c3ccc(c(Cl)c3)Oc3cc2cc(c3O[C@@H]2O[C@H](CO)[C@@H](O)[C@H](O)[C@H]2O[C@H]2C[C@](C)(N)[C@H](O)[C@H](C)O2)Oc2ccc(cc2Cl)[C@H]1O.Cl` had an Inhibition index of 0.05858.
`Cl.Cl.NCCc1cc[nH]n1` displayed an Inhibition index of 0.03591.
In the case of `CC[N+](C)(CC)CCC[n+]1c(-c2ccccc2)c2cc(N)ccc2c2ccc(N)cc21.[I-].[I-]` [PROPIDIUM] it was 0.2273; in that of `CC1(C)S[C@@H]2[C@H](NC(=O)C(C(=O)O)c3ccsc3)C(=O)N2[C@H]1C(=O)[O-].[Na+]` (stereo not given in full), 0.09416; in that of `CN(C)CCCN1c2ccccc2[S+]([O-])c2ccc(Cl)cc21` (stereo not given) [CHLOROPROMAZINE SULFOXIDE], 0.938.
`CCC(=O)O[C@]1(C(=O)SCF)[C@H](C)C[C@H]2[C@@H]3C[C@H](F)C4=CC(=O)C=C[C@]4(C)[C@@]3(F)[C@@H](O)C[C@@]21C` [FLUTICASONE PROPIONATE] had an Inhibition index of 0.5757.
In the case of `CC(C)NC[C@@H](O)c1ccc(O)c(O)c1.O=C(O)C(O)C(O)C(=O)O` it was 0.1733; in that of `CCOC(=O)O[C@]1(C(=O)OCCl)CC[C@H]2[C@@H]3CCC4=CC(=O)C=C[C@]4(C)[C@H]3[C@@H](O)C[C@@]21C` [LOTEPREDNOL ETABONATE], 0.5857.
In the case of `CCC(=O)O[C@@H]1CC(=O)O[C@H](C)C/C=C/C=C/[C@H](O)[C@H](C)C[C@H](CC=O)[C@H](O[C@@H]2O[C@H](C)[C@@H](O[C@H]3C[C@@](C)(O)[C@@H](OC(=O)CC)[C@H](C)O3)[C@H](N(C)C)[C@H]2O)[C@H]1OC` [MIDECAMYCIN] it was 0.09553.
On to `CN[C@@H]1[C@H](O)[C@H](NC)[C@H]2O[C@@]3(O)C(=O)C[C@@H](C)O[C@H]3O[C@@H]2[C@H]1O.Cl.Cl`, for which the Inhibition index was 0.1494.
With `CC1(C)S[C@@H]2[C@H](NC(=O)[C@@H](c3ccccc3)S(=O)(=O)O)C(=O)N2[C@H]1C(=O)O.[Na+].[Na+]`, the Inhibition index is recorded as 0.4594.
As for `CC/C(=C(\c1ccccc1)c1ccc(OCCN(C)C)cc1)c1ccccc1.O=C(O)CC(O)(CC(=O)O)C(=O)O` [TAMOXIFEN CITRATE], the figure is -0.1208.
`CC1(C)S[C@@H]2[C@H](NC(=O)[C@H](N)c3ccc(O)cc3)C(=O)N2[C@H]1C(=O)O` [AMOXICILLIN]: the Inhibition index is given as 0.1371.
In the case of `O=C(NC1CCN(CCCCC2(C(=O)NCC(F)(F)F)c3ccccc3-c3ccccc32)CC1)c1ccccc1-c1ccc(C(F)(F)F)cc1` [LOMITAPIDE], the Inhibition index was determined as -0.295.
`CC1=C(/C=C/C(C)=C/C=C/C(C)=C\C(=O)O)C(C)(C)CCC1` [ISOTRETINOIN] registered an Inhibition index of 1.484.
In the case of `CN1CCC(=C2c3ccccc3CC(=O)c3sccc32)CC1.O=C(O)/C=C/C(=O)O` [KETOTIFEN FUMARATE] it was 0.837; in that of `C[C@]12COC(=O)C[C@@H]1CC[C@@H]1[C@@H]2CC[C@@]2(C)[C@H]1CC[C@]2(C)O` [OXANDROLONE], 0.1105.
In the case of `Nc1ncnc2c1ncn2[C@@H]1O[C@H](COP(=O)(O)O)[C@@H](O)[C@H]1O.O` it was 0.1161; in that of `N[C@@H]1CONC1=O` [CYCLOSERINE], 1.427; in that of `Cl.O.O.O=C1CC[C@@]2(O)[C@H]3Cc4ccc(O)c5c4[C@@]2(CCN3CC2CC2)[C@H]1O5`, 0.1496.
`CCOC(=O)O[C@]1(C(=O)COC(=O)CC)CC[C@H]2[C@@H]3CCC4=CC(=O)C=C[C@]4(C)[C@H]3[C@@H](O)C[C@@]21C` [PREDNICARBATE] registered an Inhibition index of 1.368.
In the case of `CCN1CCC[C@H]1CNC(=O)c1c(OC)ccc(Br)c1OC.Cl` it was 0.3465; in that of `CN1CCN2c3ccccc3Cc3ccccc3C2C1.Cl` (stereo not given) [MIANSERIN HYDROCHLORIDE], 0.175; in that of `C[C@]12CC[C@@H]3c4ccc(O)cc4CC[C@H]3[C@@H]1CCC2=O` [ESTRONE], 0.9303.
As for `CC(=O)O[C@H]1C[C@@H]2CC[C@@H]3[C@H](CC[C@@]4(C)[C@H]3C[C@H]([N+]3(C)CCCCC3)[C@@H]4OC(C)=O)[C@@]2(C)C[C@@H]1[N+]1(C)CCCCC1.[Br-].[Br-]` [PANCURONIUM BROMIDE], the figure is 0.06422.
